# Where “and” joins values, the source holds several entries; their conditions need not be identical. Equal entries are not always repeated. Results filed as inconclusive are left out. A call without a number means that no potency is given here. Calls of active or inactive are those of the source. The call rests on the fitted dose curve; in most records, active means well fitted cell-killing curve with a large enough effect; inconclusive means small, poorly fitted or top-dose-only effect, or effect the other way; inactive means flat fitted curve, though single readings scatter.
# Assay: Cell Viability - HUV-EC-C (AID 542); further: nearly all actives have a fitted effect of over 35% in size
# Details: HUV-EC-C endothelial cell viability, qHTS; series mostly up to 92.2 µM
# From the text: NIH Chemical Genomics Center [NCGC]
# NIH Molecular Libraries Screening Centers Network [MLSCN]
# National Institutes of Environmental Health Sciences [NIEHS]
# National Toxicology Program [NTP]
# We have developed a 1536-well cell-based assay for quantitative high throughput screening (qHTS) against a number of cell lines to determine in vitro cytotoxicity of small molecules. This particular assay uses the HUV-EC-C cell line which is derived from normal human vascular endothelial cells.
# NCGC Assay Protocol Summary:
# The CellTiter-Glo luminescent cell viability assay (Promega) is a homogeneous method to measure the number of viable cells in culture. The end point readout of this assay is based on quantitation of intracellular ATP, an indicator of metabolic activity, using the luciferase reaction. Luciferase catalyzes the oxidation of beetle Luciferin to oxyluciferin and light in the presence of ATP. The luminescent signal is proportional to amount of ATP present.
# Using the CellTiter-Glo luminescent cell viability assay, the amount of cellular ATP was measured in the HUV-EC-C cell line with complete culture medium following compound treatment for 40 hours. The assay was performed in opaque white Kalypsys 1536-well plates. In the screen, tamoxifen and doxorubicin were used as positive controls. Library compounds were measured for their ability to cause acute toxicity in the cell line, as reflected by a decrease in intracellular ATP levels, in a concentration-dependent manner. […] AC50 values were determined from concentration-response data modeled with the standard Hill equation.
# qHTS protocol for CellTiter Glo HUV-EC-C cellular assay
# [Step] [Parameter] [Value] [Description]
# 1. Reagent; 5 uL; 1000 HUV-EC-C cells/well
# 2. Time; 5 hr; 37 °C incubation
# 4. Controls; 23 nL; Tamoxifen 0.34 uM to 100 uM & Doxorubicin 0.02 nM to 100 uM
# 5. Time; 40 hr; 37 °C incubation
# 6. Reagent; 5 uL; CellTiter Glo reagent
# 7. Time; 20 min; Room Temperature
# 8. Detection; Luminescence; Viewlux plate reader
# Keywords: cell viability, cytotoxicity, HUV-EC-C cell line, luminescence, NTPHTS, NTPHTS_NCGC, NIEHS, EPA, DSSTox, MLSMR, MLSCN, NIH Roadmap, qHTS, NCGC
# Potency means the concentration at half of the fitted maximal effect.
row,Structure (SMILES),Potency
1,C[C@]12CCC(=O)C[C@@H]1CC[C@@H]1[C@@H]2CC[C@]2(C)[C@@H](O)CC[C@@H]12,inactive
2,C=CCN=C=S,inactive
3,O=C/C=C/c1ccccc1,inactive
4,O=C(O)C(Cl)(Cl)Cl,inactive
5,[Cl-].[Cl-].[Hg+2],10 µM (active)
6,O=[N+]([O-])c1ccc(F)c([N+](=O)[O-])c1,inactive
7,CCOC(=O)c1ccccc1C(=O)OCC,inactive
8,NNC(N)=O,inactive
9,ClC=C(Cl)Cl,inactive
10,CCCCCCCCOC(=O)c1ccccc1C(=O)OCCCCCCCC,inactive
11,Oc1cc(Cl)c(Cl)cc1Cl,inactive
12,ClC(Cl)(Cl)Cl,inactive
13,C[C@H]1CCC[C@H](O)CCCCCc2cc(O)cc(O)c2C(=O)O1,inactive
14,CC(C)(C)c1cc(O)ccc1O,inactive
15,O=C1C=CC(=O)C=C1,inactive
16,O=C1C2CC=CCC2C(=O)N1SC(Cl)(Cl)Cl (stereo unspecified),50.1 µM (active) and 25.1 µM (active)

row,Structure (SMILES),Potency
1,CCCCCl,inactive
2,O=[N+]([O-])c1ccccc1,inactive
3,CC(C)Nc1ccc(Nc2ccccc2)cc1,12.6 µM (active)
4,[O]=[Cd],inactive
5,ClCC1CO1 (stereo unspecified),inactive
6,Clc1ccccc1Cl,inactive
7,COc1ccc2c(c1OC)C(=O)OC2C1c2cc3c(cc2CCN1C)OCO3 (stereo unspecified),inactive
8,O=CC=O,inactive
9,O=C1CCO1,inactive
10,O=Cc1ccco1,inactive
11,COC1=CC(=O)O[C@@H](/C=C/c2ccccc2)C1,inactive
12,CC(C)CCON=O,inactive
13,S=C=S,inactive
14,C[C@H]1CC[C@@H]2[C@@H](C)[C@H]3[C@H](C[C@H]4[C@@H]5CC=C6CC(O[C@@H]7O[C@H](CO)[C@H](O)[C@H](O[C@@H]8O[C@H](CO)[C@@H](O)[C@H](O)[C@H]8O)[C@H]7O[C@H]7O[C@@H](C)[C@H](O)[C@@H](O)[C@H]7O)CC[C@]6(C)[C@H]5CC[C@]34C)N2C1 (stereo partly specified),31.6 µM (active)
15,[O]=[Cr](=[O])([OH])[O][Cr](=[O])(=[O])[OH],3.98 µM (active) and 20 µM (active) and 5.01 µM (active)
